# Assay results reported in PubChem BioAssay AID1347041 (National Center for Advancing Translational Sciences (NCATS), 2019).
# Several values for one entry are separate records, joined by “and”; a condition that tells them apart may be missing. Equal entries are not always repeated. Among all 480,000 compounds or so, about 740 (0.15%) were called active. Cut-off read from the data, not from the text of the source: active = activity change below about -30%; inconclusive = mostly about -25% to -30%; inactive = weaker than that. The sample as a whole holds a higher share of actives than the screen did. The source holds several records for some structures; these can differ, active in one and inactive in another.
# Molecular target: L-lactate dehydrogenase A chain (Homo sapiens) (UniProt P00338)
# Experiment: qHTS assay for inhibitors of human lactate dehydrogenase;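 note: values are at about 110 or 230 µM; plate controls were DMSO wells for no effect and wells without enzyme for full effect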
# Conditions: purified LDHA, NADH/diaphorase-resazurin fluorescence; stronger effect = lower value
# Description: LDH is a key glycolytic enzyme that catalyzes the final step in the glycolytic pathway, reducing pyruvate to lactate and regenerating NAD+ equivalents necessary for continued glycolysis. LDHA has been linked to the carcinogenesis and malignancy in numerous forms of cancers and many other diseases. Consequently, both pharma and academia have invested in significant research efforts to identify small molecule therapeutics. Such attempts have been stalled or abandoned due to limited success in discovering potent and drug-like inhibitors that can be utilized to validate LDHA in vivo as a drug target, a necessary step toward advancing such a molecule towards the clinic Towards this goal we designed and performed a quantitative high-throughput screening (qHTS) campaign to discover novel compounds that are potent inhibitors of LDHA enzyme activity and cancer cell line growth.
# The assay was optimized to 1536-well plates. Briefly, 3 µL of human lactate dehydrogenase 5 (#A38558H, Meridian Life Science, Inc., Memphis, TN) in LDH assay buffer (200 mM Tris HCl pH 7.4, 100 microM EDTA and 0.01% Tween-20) was added to a black solid bottom 1536-well assay plate (Greiner Bio-One) using a BioRAPTR FRD dispenser (Beckman Coulter, Brea, CA). A 1536-well pintool dispenser outfitted with 20 nL pins (Wako Automation, San Diego, CA) was used to transfer 23 nL of DMSO-solubilized compound (both library and vehicle controls) to each 1536-well assay plate. Following compound transfer, 1 µL of substrate solution containing NADH and sodium pyruvate (Sigma-Aldrich, St. Louis, MO) in LDH assay buffer was dispensed via BioRAPTR FRD to initiate the reaction. Final concentrations in the 4 microL reaction volume were 2 nM LDHA enzyme, 0.06 mM NADH and 0.2 mM sodium pyruvate. Following a 5 minute incubation period at room temperature, 1 µL of detection reagent (C. kluyveri diaphorase (Sigma-Aldrich) and resazurin sodium salt (Sigma-Aldrich) in LDH assay buffer) was added to a total volume of 5 µL. Final concentrations of detection reagents were 0.133 mg/mL diaphorase and 37 µM resazurin. Plates were immediately transferred to a ViewLux microplate imager (PerkinElmer, Waltham, MA), and any resulting resorufin fluorescence was measured (ex540, em590 nm) at 0 and 20 minutes. Fluorescence was normalized using enzyme-free and DMSO-treated control wells on each plate.
row,Compound,activity change
1,CCc1nn2c(=O)cc(CN(CC)Cc3ccc(OC)cc3)nc2s1,0.31% (inactive)
2,Cc1ccc(NC(=O)C2=Cc3sc4c(c3CS2)CCCC4)c(C)c1,4.96% (inactive)
3,Cc1ccccc1CSc1nc(=O)c2c(n1C)NC(=O)CC2c1ccc(OCC(N)=O)cc1 (centres undefined),2.91% (inactive)
4,CCN(CC)S(=O)(=O)c1ccc(C)c(NC(=O)COc2ccc(Br)cc2Cl)c1,-4.43% (inactive)
5,COc1ccc(Nc2ccccc2)cc1,15% (inactive)
6,CCCOc1ccc(N2C(=O)CC(N(CCc3ccc(S(N)(=O)=O)cc3)C(C)=O)C2=O)cc1 (centres undefined),-18% (inactive)
7,O=S(=O)(Cc1nnnn1-c1ccccc1)c1ccccc1,0.923% (inactive) and -41.4% (active)
8,Cc1cc(CNC(=O)NCc2coc(-c3cccs3)n2)ccc1F,-5.62% (inactive)
9,CSc1nnc([C@H](CC(C)C)NC(=O)OC(C)(C)C)o1,-6.07% (inactive)
10,CC(=O)c1ccccc1NC(=O)c1ccccc1Cc1ccccc1,-24.1% (inactive)
11,CC(Sc1nc2cc(S(=O)(=O)N3CCCCC3)ccc2o1)C(=O)Nc1cccc(Cl)c1 (centres undefined),6.97% (inactive)
12,CCCCCCCCCOc1ccc(C(=O)c2ccccc2)cc1,2.28% (inactive)
13,CCn1c(SCc2ccc(F)cc2Cl)nnc1-c1ccccn1,-9.31% (inactive)
14,Cc1ccsc1/C=N/n1c(=S)[nH]nc(C)c1=O,-32.7% (active)
15,Cc1cc(C)cc(Nc2nc3ccccc3nc2NS(=O)(=O)c2ccccc2)c1,-9.61% (inactive)
16,COC(=O)c1ccc(C2C(C#N)=C(N)Oc3c2ccc2ccccc32)cc1 (centres undefined),-5.14% (inactive)
17,O=C(O)c1c(Br)c(Br)c(Br)c(Br)c1C1c2ccc(O)cc2Oc2cc(O)ccc21,-47.5% (active)
18,CCCCOc1ccc(C(=O)NO)cc1,12.4% (inactive)
19,Cc1c(C(=O)C(=O)NC(C)c2ccccc2)c2ccccc2n1C (centres undefined),-3.86% (inactive)
20,CCOc1ccccc1NC(=O)Cc1c(C)[nH]n(-c2nc(-c3ccccc3)cs2)c1=O,-42.8% (active)

row,Compound,activity change
1,O=C(COc1ccccc1F)OCc1cc(=O)n2nc(C3CCCCC3)sc2n1,-0.186% (inactive) and -35% (active)
2,O=C(N/N=C/c1ccccc1OCCOc1ccc([N+](=O)[O-])cc1)Nc1ccccc1,-7.59% (inactive)
3,Cc1nc2nc(CN)nn2c(C)c1CCC(=O)NC1CCCCC1,10.1% (inactive)
4,O=C1CCCC2=C1C(c1ccc(C(=O)O)cc1)c1c([nH]n(-c3ccccc3)c1=O)N2 (centres undefined),14.2% (inactive)
5,CC(C)CCn1c(=O)[nH]c(=O)c2c3c(cnc21)C(=O)CC(c1ccc(F)cc1)C3 (centres undefined),8.23% (inactive)
6,O=C(/C=C/c1cccc(Br)c1)c1ccc(O)c(CCCl)c1,0.183% (inactive)
7,CC(C)(C)c1ccc(/C=N/NC(=O)c2ccccc2)cc1,12.2% (inactive)
8,O=S(=O)(c1ccc2c(c1)OCCO2)c1nc(-c2cccc(Cl)c2)oc1N1CCOCC1,-9.35% (inactive)
9,COc1ccc(OC)c(C2C(C#N)=C(N)Oc3cc(O)ccc32)c1 (centres undefined),6.17% (inactive)
10,CCN(CC(=O)N(C)C)Cc1ccc(F)c2cccnc12,0.454% (inactive)
11,CCOc1ccccc1N(CC)C(=O)Cc1noc2ccccc12,1.93% (inactive)
12,CC(C)(C)n1nc(N)c2cc([N+](=O)[O-])ccc21,-0.323% (inactive)
13,CCN(CC(=O)Nc1ccc(S(=O)(=O)N2CCCC2)cc1)CC(=O)Nc1cccc(OC)c1,-38.2% (active)
14,COc1ccc(-c2nn3c(-c4ccc(OC)cc4)nnc3c3ccccc23)cc1,-7.99% (inactive)
15,CC(=O)Nc1cccc(NC(=O)c2cnn(-c3ccccc3F)c2C(F)(F)F)c1C,9.39% (inactive)
16,Cc1cccc(N2CCN(Cc3ncc(-c4ccc(Cl)cc4)o3)CC2)c1,6.83% (inactive)
17,O=C(O)CCC(=O)O,0.526% (inactive)
18,COc1cccc(/C=N/NC(=O)c2[nH]nc3c2CCc2ccccc2-3)c1O,-78.6% (active)
19,O=C(NCc1nc(-c2ccc(Cl)cc2)no1)c1cc2ccccc2o1,0.842% (inactive)
20,CN1CCN(CCCCOc2ccccc2-c2ccccc2)CC1,-36.2% (active)

row,Compound,activity change
1,CCOC(=O)/C=C/c1cc(C(=O)OCC)c(/C=C/C(=O)OCC)cc1C(=O)OCC,-12.2% (inactive)
2,CCN(CC(=O)NCc1cccs1)C(=O)c1cccc(S(=O)(=O)N(C)c2ccc(C)cc2)c1,2.57% (inactive)
3,O=C1C2C3C=CC(C3)C2C(=O)N1c1ccc(S(=O)(=O)Nc2nccs2)cc1 (centres undefined),-9.54% (inactive)
4,Cc1ccc(/C=C(/C#N)C(=O)c2ccsc2)cc1C,4.55% (inactive)
5,CC1CCC(C(C)C)C(NC(=O)c2ccccc2)C1 (centres undefined),0.148% (inactive)
6,COc1ccc(Br)cc1/C=C1\Cc2ccccc2C1=O,0.293% (inactive)
7,COCCN1C(=O)C(=O)/C(=C(/O)c2ccc3c(c2)OCCO3)C1c1cccc(O)c1 (centres undefined),9.53% (inactive)
8,COc1cccc(CNC(C)C(=O)Nc2ccc(S(=O)(=O)N3CCCC3)cc2)c1 (centres undefined),-0.452% (inactive)
9,Cc1cc(Nc2cccc(Cl)c2)n2nc(Cc3ccccc3)nc2n1,-15% (inactive)
10,CCCCn1c(=O)[nH]c(=O)c2c1nc(COC(=O)C1(C#N)CCCC1)n2C,-5.02% (inactive)
11,O=[N+]([O-])c1cc(S(=O)(=O)Nc2ccc(Cl)cc2)ccc1N/N=C/c1ccccc1C(F)(F)F,3.88% (inactive)
12,O=C(CSc1nnnn1C1CCCC1)N1CCCC1c1ccc2c(c1)OCCCO2 (centres undefined),-4.78% (inactive)
13,O=C(Nc1ccc(N2CCOCC2)cc1)c1ccc2c(c1)S(=O)(=O)c1ccccc1C2=O,0.869% (inactive)
14,CN1CCN(CCC2(Cc3ccccc3)CCOC(C)(C)C2)CC1 (centres undefined),-4.19% (inactive)
15,Fc1ccc(OCc2nn3c(CSc4ccccc4)nnc3s2)cc1,-2.81% (inactive)
16,COc1ccc(-c2nc(=N)sn2-c2ccccc2)cc1,-63.7% (active)
17,O=C(O)CCC(=O)Nc1ccc2c(C(C(=O)O)N3CCN(c4ccccc4)CC3)c[nH]c2c1 (centres undefined),-5.22% (inactive)
18,CCc1ccc(NC(=O)CSc2nccn2Cc2ccccc2OC)cc1,8.74% (inactive)
19,O=C(NC1(C(F)(F)F)C(=O)Nc2c1c(=O)[nH]c(=O)n2Cc1ccco1)c1ccco1 (centres undefined),-33.9% (active)
